These results are taken from PubChem BioAssay AID2098 (Broad Institute, 2009).

Screen size: about 300,000 compounds; about 2,300 (0.77%) were called active. The list comes from a sample in which actives are over-represented; it also holds similar structures and randomly drawn compounds. A number with no mark means an inactive call.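 How the source made its calls: active means more than half of replicate wells show activity change below -50%, luminescence cut by over half; inconclusive means some wells, but at most half, below -50%; inactive means no replicate well below -50%.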

This test is described as follows: HSF1 inhibitors in luciferase reporter cells, primary screen, cell-based, NIH3T3, luminescence (AID 2098).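 Further: luciferase reports HSF-1 transcriptional activity via heat shock element; 0% = median of DMSO wells and -100% = zero luminescence signal.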 As to conditions: NIH3T3-HGL HSE-luciferase, MG132-induced, luminescence 8 h; hits give low values; screened at 7.5 µM (by protocol). (In general: In a reporter assay the amount or activity of a reporter protein is the signal.)
As to `COc1ccc(CCNC(=O)Cc2ccc(C)cc2)cc1OC`, the activity change, negative = inhibition is -5.1%.

As for `CS(=O)(=O)c1ccc(Cl)c(NC(=O)COC(=O)c2ncc(Cl)c(Cl)c2Cl)c1`, the activity change, negative = inhibition is 0.97%.

Take `Cn1c(=S)sc2ccc3ccccc3c21`: the activity change, negative = inhibition was -1.53%.

`O=C(CSc1nn(-c2ccc(F)cc2)c(=S)s1)NC1CCS(=O)(=O)C1` (stereo not drawn): the activity change, negative = inhibition was 2.24%.

With `COc1ccc(NS(=O)(=O)c2ccc(C)c(C(=O)N(C)Cc3ccc(OC)cc3OC)c2)cc1`, the activity change, negative = inhibition was -0.123%.

On to `Cc1cccc(N2CCN(C(c3ccccc3)c3nnnn3CC3CCCO3)CC2)c1C` (stereo not drawn), for which the activity change, negative = inhibition was -61% (active).

Take `O=C(CCCCCn1c(=S)[nH]c2cc3c(cc2c1=O)OCO3)N1CCN(c2ccc(F)cc2)CC1`: the activity change, negative = inhibition was 0.967%.

As to `O=C1COc2ccc(S(=O)(=O)Nc3ccc(OC(F)(F)F)cc3)cc2N1`, the activity change, negative = inhibition was 2.92%.

Turning to `Cc1ccc2nc(SCC(=O)Nc3cccc4ccccc34)nc(=O)n2c1`, the activity change, negative = inhibition is 4.93%.

Turning to `CCOc1cc(/C=N/NC(=O)c2cccc(S(=O)(=O)N3CCOCC3)c2)ccc1OCC(=O)N(C)C`, the activity change, negative = inhibition is -64.3% (active).

Consider `CCCCn1c(N)c(N(CC(C)C)C(=O)c2cccc(S(=O)(=O)N3CC(C)OC(C)C3)c2)c(=O)[nH]c1=O` (stereo not drawn), for which the activity change, negative = inhibition is -2.84%.

Take `Cc1cc2oc3ccc(NCCC4CCCN4C)cc3c(=O)c2cc1C` (stereo not drawn): the activity change, negative = inhibition was 6.14%.

For the molecule `CC(=O)NC1CCN(CC(=O)Nc2nccs2)CC1`, the activity change, negative = inhibition was 0.912%.

For the molecule `Cc1ccc(OCCNC(=O)CN2C(=O)NC3(CCCC3)C2=O)cc1`, the activity change, negative = inhibition was -2.16%.

On to `O=C1CCCCC1Sc1ccc(Cl)cc1[N+](=O)[O-]` (stereo not drawn), for which the activity change, negative = inhibition was 3.95%.

`CCOC(=O)CSc1nnc(-c2ccncc2)o1`: the activity change, negative = inhibition was -9.32%.

On to `O=C1CCc2cc(S(=O)(=O)Nc3ccc(C(F)(F)F)cc3)cc3c2N1CC3`, for which the activity change, negative = inhibition was -0.158%.

For the molecule `CC(Oc1ccc(F)cc1)C(=O)Nc1cc(S(=O)(=O)N2CCOCC2)ccc1N1CCN(C)CC1` (stereo not drawn), the activity change, negative = inhibition is -4.5%.

With `COC(=O)Cc1[nH]n(-c2nc3ccccc3s2)c(=O)c1C(C)=Nc1ccc(OC)cc1`, the activity change, negative = inhibition is -58.9% (active).

Take `O=C(COC(=O)CCOc1ccccc1)Nc1cc(S(=O)(=O)N2CCCCC2)ccc1Cl`: the activity change, negative = inhibition was 5.19%.

With `Cc1nc2cc3c(cc2s1)OCO3`, the activity change, negative = inhibition is 3.71%.

As for `CN1CCN(C2Cc3ccc(Cl)cc3Sc3ccc(F)cc32)CC1` (stereo not drawn), the activity change, negative = inhibition is -0.795%.

For the molecule `Cc1ccc(S(=O)(=O)N(Cc2cccc([N+](=O)[O-])c2)C(=O)N2CCN(C)CC2)cc1`, the activity change, negative = inhibition was -0.764%.

With `O=C(COC(=O)Cn1[nH]c(=O)c2ccccc2c1=O)Nc1c(Cl)cccc1C(F)(F)F`, the activity change, negative = inhibition is -1.35%.

On to `Cc1ccc(OCC(=O)Oc2ccccc2[N+](=O)[O-])cc1`, for which the activity change, negative = inhibition was -1.37%.

For `CCc1cccc(NC(=O)COC(=O)C2CCN(c3ccc(C(F)(F)F)cn3)CC2)c1`, the activity change, negative = inhibition was -4.52%.

Consider `COc1ccc(C(=O)NC(=S)N2CCNC(=O)C2CC(=O)OC(C)C)cc1` (stereo not drawn), for which the activity change, negative = inhibition is -54.5% (active).

As to `CCCCn1c(N)c(N(CC(C)C)C(=O)c2cccc(S(=O)(=O)N3CCN(C(C)=O)CC3)c2)c(=O)[nH]c1=O`, the activity change, negative = inhibition is 0.146%.

For the molecule `Cc1ccc(S(=O)(=O)N2CCOCC2)cc1C(=O)Nc1ccccc1N1CCCC1`, the activity change, negative = inhibition was 3.38%.

Take `CN(C)S(=O)(=O)c1cccc(NC(=O)Cc2ccsc2)c1`: the activity change, negative = inhibition is 5.64%.

In the case of `Cc1ccc(N2CC(C(=O)N3CCC4(CC3)CC(=O)c3ccccc3O4)CC2=O)cc1C` (stereo not drawn), the activity change, negative = inhibition was -2.92%.

`Cc1cccc(NC(=O)c2nc(S(=O)(=O)Cc3ccccc3)ncc2Cl)c1`: the activity change, negative = inhibition is -83.8% (active).

On to `NS(=O)(=O)c1ccc(CNC(=O)c2cnccn2)cc1`, for which the activity change, negative = inhibition is -54.3% (active).

Turning to `Cn1c(-c2sccc2OCc2cccc(C(F)(F)F)c2)n[nH]c1=S`, the activity change, negative = inhibition is -82.6% (active).

As to `COc1ccc(Cl)cc1C(=O)NNC(=S)NC1CCCC1`, the activity change, negative = inhibition is 6.56%.

Consider `COc1ccc(C2/C=C\CN(S(=O)(=O)c3cccs3)CC(=O)N2Cc2ccc(F)cc2)cc1` (stereo not drawn), for which the activity change, negative = inhibition was 3.97%.

With `COc1ccc(Nc2ncnc3ccc(Br)cc23)c(OC)c1`, the activity change, negative = inhibition was -71.5% (active).

Consider `Oc1ccc(Br)cc1/C=N/Nc1ccccn1`, for which the activity change, negative = inhibition is -72.1% (active).

Regarding `COC(=O)c1ccc(OCC(O)CN(CCO)CC(O)Cn2ccc3ccccc32)cc1` (stereo not drawn), the activity change, negative = inhibition was -1.93%.

For `CCN(CC(=O)N1CCCC1)S(=O)(=O)c1ccc(F)cc1`, the activity change, negative = inhibition is -65.5% (active).

Consider `O=C(Nc1ccccc1Cl)/C(Cl)=C(\Cl)S(=O)c1ccccc1` (stereo not drawn), for which the activity change, negative = inhibition was -63.2% (active).

On to `COc1cccc(NC(=O)C2CCCN(c3ncnc4c3nc3n4CCCCC3)C2)c1` (stereo not drawn), for which the activity change, negative = inhibition was -3.75%.

For `O=S(=O)(Nc1ccc(-c2ccc(N3CCOCC3)nn2)cc1)c1cc(Cl)ccc1Cl`, the activity change, negative = inhibition is 11.6%.

For the molecule `CC1(C)S[C@@H]2[C@H](NC(=O)COc3ccccc3)C(=O)N2C1C(=O)OCc1ccccc1` (stereo partly drawn), the activity change, negative = inhibition was 5.03%.

On to `COc1cc(/C=N/n2c(C)n[nH]c2=S)ccc1OCc1ccccc1`, for which the activity change, negative = inhibition was -2.45%.

For the molecule `CC(C)N(Cc1nnc(-c2ccc(Cl)cc2)o1)C(=O)C1=COCCO1`, the activity change, negative = inhibition is -0.126%.

On to `O=C(c1noc2c1CCCC2)N1CCc2ccccc2C1`, for which the activity change, negative = inhibition is 12.4%.

For the molecule `O=C(COC(=O)c1ccccc1SCC(=O)N1CCCC1)Nc1ccccc1OC(F)F`, the activity change, negative = inhibition is 7.03%.

In the case of `O=C(CSc1ncccn1)NCCc1ccccc1`, the activity change, negative = inhibition is -68.6% (active).

In the case of `COc1ccccc1C(=O)NCCC(=O)NCC(c1ccco1)N1CCCCC1` (stereo not drawn), the activity change, negative = inhibition is -1.06%.

As to `O=C(c1ccc(F)c(S(=O)(=O)N2CCOCC2)c1)N(CCc1ccccc1)Cc1ccccc1`, the activity change, negative = inhibition was 5.02%.

As to `CCN1C(=O)[C@H]2[C@@H](c3ccc(SC4CCCCC4)c(OC)c3)N[C@@](Cc3ccccc3)(C(=O)OC)[C@H]2C1=O`, the activity change, negative = inhibition was 6.65%.

For `COc1ccc(C(=O)NC(=S)Nc2ccccc2N2CCN(S(C)(=O)=O)CC2)cc1OC`, the activity change, negative = inhibition was -1.5%.

`CCOC(=O)N1CCN(C(=O)CSc2nc(=O)n3cccc(C)c3n2)CC1`: the activity change, negative = inhibition is -2.47%.

In the case of `C=C1CCN([C@@H](Cc2ccccc2)C(=O)N2CCOCC2)S(=O)(=O)c2ccccc21`, the activity change, negative = inhibition was -0.215%.

With `c1ccc(-c2c[nH]c(-c3ccccc3)c2)cc1`, the activity change, negative = inhibition is -83.8%.

With `CCOc1ccc(C(=O)Nc2ccncc2)cc1`, the activity change, negative = inhibition was 4.46%.

For `O=C(COC(=O)c1ccccn1)NNC(=O)c1ccc([N+](=O)[O-])cc1`, the activity change, negative = inhibition was -1.26%.
